Targets with a hit are over-represented here; the source holds about 7,900 in all. About 0.6% of all pairs of compound and target were hits.
compound: C1=CC=C(C=C1)[C@H](COC2=CC3=C(C=C2)NC(=O)N3)NC(=O)C4=CC=CN(C4=O)CC5=CC(=C(C=C5)F)F; experiment: log2 fold change, soluble protein after heating vs DMSO (PISA); higher = thermal stabilisation; K562 cells, 10 uM, 30 min; active = over 0.2 and 3.5 SD of the protein, either way, in both replicates (recomputed)
How it was run: (§1)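 K562 cells at 2×10^6 cells/mL were exposed to 10 μM compound for 30 min, then aliquots were heated for 3 min across 48°C-58°C, pooled, and extracted in PBS containing 0.5% NP-40 at 4°C. The supernatant after 21,000xg for 90 min was taken as soluble protein and measured by TMTpro 16plex LC-MS/MS with channel sums equalised. Thermal stability is reported relative to control samples, with values from duplicates. Fold changes are given on a log2 scale.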

Chain of UniProt Q7Z4H3 (Q7Z4H3 whole entry, looked up): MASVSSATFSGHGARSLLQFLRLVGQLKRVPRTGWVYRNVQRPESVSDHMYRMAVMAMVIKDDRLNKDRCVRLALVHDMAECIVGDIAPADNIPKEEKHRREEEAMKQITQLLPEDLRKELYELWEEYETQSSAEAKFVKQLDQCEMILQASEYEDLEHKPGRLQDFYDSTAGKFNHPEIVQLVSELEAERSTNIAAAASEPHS
Chain of UniProt Q14527 (Q14527 whole entry, looked up): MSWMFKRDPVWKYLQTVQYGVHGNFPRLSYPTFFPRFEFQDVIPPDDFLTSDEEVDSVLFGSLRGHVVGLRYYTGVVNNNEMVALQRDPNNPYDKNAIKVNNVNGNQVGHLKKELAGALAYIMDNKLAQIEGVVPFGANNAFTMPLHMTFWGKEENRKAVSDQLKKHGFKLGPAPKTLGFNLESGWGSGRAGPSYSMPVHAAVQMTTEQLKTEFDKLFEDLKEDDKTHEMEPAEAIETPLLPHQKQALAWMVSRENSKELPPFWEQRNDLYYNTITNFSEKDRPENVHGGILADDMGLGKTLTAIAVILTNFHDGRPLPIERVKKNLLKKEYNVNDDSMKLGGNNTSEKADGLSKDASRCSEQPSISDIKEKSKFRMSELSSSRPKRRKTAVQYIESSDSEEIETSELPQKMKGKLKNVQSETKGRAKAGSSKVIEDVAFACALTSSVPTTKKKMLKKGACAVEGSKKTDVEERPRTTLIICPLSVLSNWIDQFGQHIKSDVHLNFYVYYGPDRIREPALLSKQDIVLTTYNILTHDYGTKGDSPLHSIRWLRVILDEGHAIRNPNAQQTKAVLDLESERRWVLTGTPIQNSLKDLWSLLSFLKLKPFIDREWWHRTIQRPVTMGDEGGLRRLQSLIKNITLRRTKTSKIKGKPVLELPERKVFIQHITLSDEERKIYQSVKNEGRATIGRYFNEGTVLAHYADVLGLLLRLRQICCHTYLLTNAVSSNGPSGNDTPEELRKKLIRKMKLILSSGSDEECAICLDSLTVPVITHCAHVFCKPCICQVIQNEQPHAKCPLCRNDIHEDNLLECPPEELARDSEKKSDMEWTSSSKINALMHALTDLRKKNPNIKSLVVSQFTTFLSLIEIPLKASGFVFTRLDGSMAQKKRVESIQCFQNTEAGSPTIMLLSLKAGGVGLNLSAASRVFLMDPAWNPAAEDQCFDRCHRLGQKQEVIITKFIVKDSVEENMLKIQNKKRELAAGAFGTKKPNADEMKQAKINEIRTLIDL
Chain of UniProt Q06546 (Q06546 whole entry, looked up): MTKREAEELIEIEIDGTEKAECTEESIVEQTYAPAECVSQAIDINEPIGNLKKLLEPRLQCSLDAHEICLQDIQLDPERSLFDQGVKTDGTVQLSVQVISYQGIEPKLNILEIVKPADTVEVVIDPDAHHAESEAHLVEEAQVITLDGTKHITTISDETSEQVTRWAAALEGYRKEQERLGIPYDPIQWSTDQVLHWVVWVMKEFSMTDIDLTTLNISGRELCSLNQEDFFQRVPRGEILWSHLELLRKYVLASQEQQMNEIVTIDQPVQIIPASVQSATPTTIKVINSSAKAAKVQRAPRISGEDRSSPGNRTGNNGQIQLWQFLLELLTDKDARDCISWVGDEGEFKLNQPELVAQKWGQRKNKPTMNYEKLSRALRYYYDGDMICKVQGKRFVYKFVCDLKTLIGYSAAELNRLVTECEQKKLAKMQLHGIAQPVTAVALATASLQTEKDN
Chain of UniProt Q9NVI1 (Q9NVI1 whole entry, looked up): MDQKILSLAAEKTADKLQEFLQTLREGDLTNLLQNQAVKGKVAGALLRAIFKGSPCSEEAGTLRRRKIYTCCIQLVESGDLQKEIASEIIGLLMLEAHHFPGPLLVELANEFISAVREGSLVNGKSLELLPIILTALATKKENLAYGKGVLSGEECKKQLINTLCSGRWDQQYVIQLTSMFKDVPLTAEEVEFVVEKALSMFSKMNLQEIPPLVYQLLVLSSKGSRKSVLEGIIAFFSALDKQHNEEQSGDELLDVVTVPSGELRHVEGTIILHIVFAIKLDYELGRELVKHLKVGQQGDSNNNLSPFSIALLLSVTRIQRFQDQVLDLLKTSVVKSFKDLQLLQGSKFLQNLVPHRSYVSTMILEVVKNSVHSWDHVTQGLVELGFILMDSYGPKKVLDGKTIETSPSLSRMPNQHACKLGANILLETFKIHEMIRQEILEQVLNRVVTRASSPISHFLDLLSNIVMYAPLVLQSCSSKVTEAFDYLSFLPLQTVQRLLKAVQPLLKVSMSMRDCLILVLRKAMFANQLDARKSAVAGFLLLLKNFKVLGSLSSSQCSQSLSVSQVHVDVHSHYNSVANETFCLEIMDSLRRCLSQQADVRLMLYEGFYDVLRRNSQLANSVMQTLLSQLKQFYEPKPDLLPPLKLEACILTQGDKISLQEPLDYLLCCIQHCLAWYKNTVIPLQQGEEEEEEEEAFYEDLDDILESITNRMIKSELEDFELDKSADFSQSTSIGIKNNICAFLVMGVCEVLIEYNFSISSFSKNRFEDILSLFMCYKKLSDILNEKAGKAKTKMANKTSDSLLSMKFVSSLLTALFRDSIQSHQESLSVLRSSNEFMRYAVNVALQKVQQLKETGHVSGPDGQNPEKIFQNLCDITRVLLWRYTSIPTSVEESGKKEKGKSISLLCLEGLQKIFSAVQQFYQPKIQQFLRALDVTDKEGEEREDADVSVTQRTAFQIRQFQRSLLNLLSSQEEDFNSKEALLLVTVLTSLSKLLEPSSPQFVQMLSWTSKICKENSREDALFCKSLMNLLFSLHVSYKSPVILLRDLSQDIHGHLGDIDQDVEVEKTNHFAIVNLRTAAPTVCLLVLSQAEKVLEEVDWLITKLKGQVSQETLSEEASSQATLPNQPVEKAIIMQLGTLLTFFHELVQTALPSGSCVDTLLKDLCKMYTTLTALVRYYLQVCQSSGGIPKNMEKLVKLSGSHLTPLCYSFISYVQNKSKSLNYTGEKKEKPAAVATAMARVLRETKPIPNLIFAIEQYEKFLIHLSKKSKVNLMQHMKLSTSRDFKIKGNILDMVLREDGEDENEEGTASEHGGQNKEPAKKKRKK
Chain of UniProt Q86VS8 (Q86VS8 whole entry, looked up): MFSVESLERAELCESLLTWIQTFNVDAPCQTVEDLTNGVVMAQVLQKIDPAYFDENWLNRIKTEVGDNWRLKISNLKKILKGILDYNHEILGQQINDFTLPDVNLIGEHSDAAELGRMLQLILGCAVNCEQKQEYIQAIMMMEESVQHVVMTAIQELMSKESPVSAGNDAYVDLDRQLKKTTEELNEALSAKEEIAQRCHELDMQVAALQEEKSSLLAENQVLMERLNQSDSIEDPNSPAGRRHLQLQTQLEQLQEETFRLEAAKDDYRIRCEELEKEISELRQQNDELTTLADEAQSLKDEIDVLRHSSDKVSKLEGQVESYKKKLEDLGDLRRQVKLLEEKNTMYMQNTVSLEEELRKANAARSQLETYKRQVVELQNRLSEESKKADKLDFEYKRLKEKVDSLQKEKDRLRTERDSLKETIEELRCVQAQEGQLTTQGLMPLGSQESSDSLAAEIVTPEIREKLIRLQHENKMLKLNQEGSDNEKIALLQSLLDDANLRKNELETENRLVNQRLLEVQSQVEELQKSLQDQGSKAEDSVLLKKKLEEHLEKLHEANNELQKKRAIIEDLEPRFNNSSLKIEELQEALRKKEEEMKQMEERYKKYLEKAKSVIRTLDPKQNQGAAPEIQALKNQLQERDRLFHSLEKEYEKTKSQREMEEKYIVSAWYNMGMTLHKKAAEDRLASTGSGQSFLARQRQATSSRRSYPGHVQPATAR
Chain of UniProt Q9BTY2 (Q9BTY2 whole entry, looked up): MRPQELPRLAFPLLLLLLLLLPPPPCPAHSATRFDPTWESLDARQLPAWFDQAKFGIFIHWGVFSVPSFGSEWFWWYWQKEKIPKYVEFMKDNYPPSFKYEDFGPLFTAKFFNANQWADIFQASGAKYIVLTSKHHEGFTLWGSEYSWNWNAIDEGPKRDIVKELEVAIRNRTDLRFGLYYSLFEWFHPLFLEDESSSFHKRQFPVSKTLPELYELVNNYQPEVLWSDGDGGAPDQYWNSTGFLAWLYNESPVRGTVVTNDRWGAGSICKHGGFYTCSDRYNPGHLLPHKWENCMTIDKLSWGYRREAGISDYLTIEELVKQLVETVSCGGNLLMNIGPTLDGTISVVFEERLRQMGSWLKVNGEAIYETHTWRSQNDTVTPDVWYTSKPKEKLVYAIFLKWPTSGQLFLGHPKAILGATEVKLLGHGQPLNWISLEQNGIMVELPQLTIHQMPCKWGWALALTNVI
Chain of UniProt Q96I24 (Q96I24 whole entry, looked up): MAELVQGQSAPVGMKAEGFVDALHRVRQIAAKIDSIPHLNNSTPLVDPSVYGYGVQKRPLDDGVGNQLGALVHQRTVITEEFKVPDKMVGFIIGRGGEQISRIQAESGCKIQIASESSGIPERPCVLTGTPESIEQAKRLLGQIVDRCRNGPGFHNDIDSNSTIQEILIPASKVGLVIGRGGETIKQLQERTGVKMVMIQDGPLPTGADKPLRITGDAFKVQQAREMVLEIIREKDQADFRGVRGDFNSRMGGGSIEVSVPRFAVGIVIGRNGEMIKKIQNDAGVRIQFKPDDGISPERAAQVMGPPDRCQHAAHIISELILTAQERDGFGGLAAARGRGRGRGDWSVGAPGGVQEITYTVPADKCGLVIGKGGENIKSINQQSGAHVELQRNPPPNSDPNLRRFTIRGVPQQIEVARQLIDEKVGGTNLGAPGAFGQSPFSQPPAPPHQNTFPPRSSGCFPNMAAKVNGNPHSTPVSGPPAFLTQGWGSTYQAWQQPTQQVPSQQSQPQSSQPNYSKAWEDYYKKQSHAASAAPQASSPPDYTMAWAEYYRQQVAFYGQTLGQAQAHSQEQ
Chain of UniProt P60520 (P60520 whole entry, looked up): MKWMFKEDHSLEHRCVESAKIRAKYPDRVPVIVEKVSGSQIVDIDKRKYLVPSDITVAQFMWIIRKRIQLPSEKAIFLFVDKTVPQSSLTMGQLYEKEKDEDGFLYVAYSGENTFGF
Chain of UniProt Q01628 (Q01628 whole entry, looked up): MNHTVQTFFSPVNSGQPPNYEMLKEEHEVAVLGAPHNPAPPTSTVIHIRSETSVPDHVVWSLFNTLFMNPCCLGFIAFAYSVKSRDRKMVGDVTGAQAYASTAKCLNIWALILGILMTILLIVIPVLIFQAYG

Target | log2 fold change
GDPD1 (UniProt Q8N9F7) | -0.054 (inactive)
IFITM3 (UniProt Q01628) | 0.038 (inactive)
FBL (UniProt P22087) | 0.095 (inactive)
GBF1 (UniProt Q92538) | -0.078 (inactive)
GYS1 (UniProt P13807) | 0.007 (inactive)
GGT7 (UniProt Q9UJ14) | 0.028 (inactive)
HDAC2 (UniProt Q92769) | 0.022 (inactive)
IFNGR1 (UniProt P15260) | 0.106 (inactive)
GAPVD1 isoform 6 (UniProt Q14C86) | -0.09 (inactive)
GNG5 (UniProt P63218) | 0.044 (inactive)
FBXO7 (UniProt Q9Y3I1) | -0.002 (inactive)
HOOK3 (UniProt Q86VS8) | -0.065 (inactive)
GABPA (UniProt Q06546) | -0.001 (inactive)
FUCA2 (UniProt Q9BTY2) | 0.055 (inactive)
GID4 (UniProt Q8IVV7) | -0.012 (inactive)
HAUS4 (UniProt Q9H6D7) | 0.094 (inactive)
GLRX3 (UniProt O76003) | 0.04 (inactive)
GABARAPL2 (UniProt P60520) | 0.037 (inactive)

Target | log2 fold change
GALNT1 (UniProt Q10472) | -0.034 (inactive)
GSTT1 (UniProt P30711) | 0.032 (inactive)
FANCI (UniProt Q9NVI1) | -0.071 (inactive)
FUT8 (UniProt Q9BYC5) | 0 (inactive)
GTF2E2 (UniProt P29084) | -0.009 (inactive)
HSPA8 (UniProt P11142) | -0.019 (inactive)
GEMIN5 (UniProt Q8TEQ6) | -0.004 (inactive)
FAM91A1 (UniProt Q658Y4) | 0 (inactive)
FUBP3 (UniProt Q96I24) | 0.009 (inactive)
HDDC2 (UniProt Q7Z4H3) | 0.009 (inactive)
FRA10AC1 isoform 3 (UniProt Q70Z53) | -0.03 (inactive)
GSTO1 (UniProt P78417) | -0.024 (inactive)
HLTF (UniProt Q14527) | 0.003 (inactive)
HIKESHI (UniProt Q53FT3) | 0.014 (inactive)
HSPA8 (UniProt E9PK54) | 0.004 (inactive)
FASTKD1 (UniProt Q53R41) | -0.038 (inactive)
FIBP (UniProt O43427) | 0.091 (inactive)

compound: CC1=C(SC2=C1C(=N[C@H](C3=NN=C(N32)C)CC(=O)N)C4=CC=C(C=C4)Cl)C; experiment: as above
How it was run: as §1

Target | log2 fold change
GDPD1 (UniProt Q8N9F7) | 0.003 (inactive)
IFITM3 (UniProt Q01628) | -0.024 (inactive)
FBL (UniProt P22087) | -0.267 (inactive)
GBF1 (UniProt Q92538) | 0.036 (inactive)
GYS1 (UniProt P13807) | -0.13 (inactive)
GGT7 (UniProt Q9UJ14) | -0.055 (inactive)
HDAC2 (UniProt Q92769) | 0.042 (inactive)
IFNGR1 (UniProt P15260) | 0.105 (inactive)
GAPVD1 isoform 6 (UniProt Q14C86) | 0.008 (inactive)
GNG5 (UniProt P63218) | 0.063 (inactive)
FBXO7 (UniProt Q9Y3I1) | 0.033 (inactive)
HOOK3 (UniProt Q86VS8) | -0.003 (inactive)
GABPA (UniProt Q06546) | 0.005 (inactive)
FUCA2 (UniProt Q9BTY2) | -0.004 (inactive)
GID4 (UniProt Q8IVV7) | -0.021 (inactive)
HAUS4 (UniProt Q9H6D7) | -0.066 (inactive)
GLRX3 (UniProt O76003) | 0.072 (inactive)
GABARAPL2 (UniProt P60520) | 0.035 (inactive)

Target | log2 fold change
GALNT1 (UniProt Q10472) | 0.069 (inactive)
GSTT1 (UniProt P30711) | 0.121 (inactive)
FANCI (UniProt Q9NVI1) | 0.028 (inactive)
FUT8 (UniProt Q9BYC5) | 0.068 (inactive)
GTF2E2 (UniProt P29084) | 0.043 (inactive)
HSPA8 (UniProt P11142) | -0.032 (inactive)
GEMIN5 (UniProt Q8TEQ6) | -0.019 (inactive)
FAM91A1 (UniProt Q658Y4) | 0.04 (inactive)
FUBP3 (UniProt Q96I24) | 0.002 (inactive)
HDDC2 (UniProt Q7Z4H3) | 0.057 (inactive)
FRA10AC1 isoform 3 (UniProt Q70Z53) | 0.005 (inactive)
GSTO1 (UniProt P78417) | 0.028 (inactive)
HLTF (UniProt Q14527) | 0.012 (inactive)
HIKESHI (UniProt Q53FT3) | 0.12 (inactive)
HSPA8 (UniProt E9PK54) | -0.108 (inactive)
FASTKD1 (UniProt Q53R41) | 0.151 (inactive)
FIBP (UniProt O43427) | 0.152 (inactive)

compound: CC1=C2C(=CC=C1)N=C(N(C2=O)C3=CC=CC=C3C)CN4C=NC5=C(N=CN=C54)N; experiment: as above
How it was run: as §1

Target | log2 fold change
GDPD1 (UniProt Q8N9F7) | 0.057 (inactive)
IFITM3 (UniProt Q01628) | -0.06 (inactive)
FBL (UniProt P22087) | -0.126 (inactive)
GBF1 (UniProt Q92538) | 0.072 (inactive)
GYS1 (UniProt P13807) | -0.02 (inactive)
GGT7 (UniProt Q9UJ14) | -0.069 (inactive)
HDAC2 (UniProt Q92769) | 0.08 (inactive)
IFNGR1 (UniProt P15260) | 0.028 (inactive)
GAPVD1 isoform 6 (UniProt Q14C86) | 0.097 (inactive)
GNG5 (UniProt P63218) | 0.012 (inactive)
FBXO7 (UniProt Q9Y3I1) | 0.045 (inactive)
HOOK3 (UniProt Q86VS8) | 0.018 (inactive)
GABPA (UniProt Q06546) | 0.149 (inactive)
FUCA2 (UniProt Q9BTY2) | 0.005 (inactive)
GID4 (UniProt Q8IVV7) | 0.138 (inactive)
HAUS4 (UniProt Q9H6D7) | 0.077 (inactive)
GLRX3 (UniProt O76003) | 0.072 (inactive)
GABARAPL2 (UniProt P60520) | 0.039 (inactive)

Target | log2 fold change
GALNT1 (UniProt Q10472) | -0.002 (inactive)
GSTT1 (UniProt P30711) | 0.165 (inactive)
FANCI (UniProt Q9NVI1) | 0.109 (inactive)
FUT8 (UniProt Q9BYC5) | -0.06 (inactive)
GTF2E2 (UniProt P29084) | 0.126 (inactive)
HSPA8 (UniProt P11142) | -0.02 (inactive)
GEMIN5 (UniProt Q8TEQ6) | 0.022 (inactive)
FAM91A1 (UniProt Q658Y4) | 0.028 (inactive)
FUBP3 (UniProt Q96I24) | 0.017 (inactive)
HDDC2 (UniProt Q7Z4H3) | -0.012 (inactive)
FRA10AC1 isoform 3 (UniProt Q70Z53) | 0.055 (inactive)
GSTO1 (UniProt P78417) | -0.002 (inactive)
HLTF (UniProt Q14527) | 0.062 (inactive)
HIKESHI (UniProt Q53FT3) | 0.149 (inactive)
HSPA8 (UniProt E9PK54) | 0.037 (inactive)
FASTKD1 (UniProt Q53R41) | 0.013 (inactive)
FIBP (UniProt O43427) | 0.042 (inactive)

Reference: the supplement of paper PMC10849652
